We go through five compounds from PubChem BioAssay (EPA / NIEHS).

Structures are written as SMILES. Results filed as inconclusive are left out. The source made the active and inactive calls. How the source made its calls, unless noted: active means hit-call score of the fitted dose curve at least 0.9, where 1 is the maximum; inconclusive means response in the unintended direction; inactive means score below 0.9.

A short description of experiment [1]: ATG_TCF_b_cat_CIS: Attagene CIS-FACTORIAL HepG2 Assay for human T-Cell-Factor with beta-catenin (TCF/b-cat) (AID 2282965; active means hit-call score of the fitted dose curve at least 0.9, where 1 is the maximum; inactive means score below 0.9). Conditions: HepG2 TCF/beta-catenin cis-reporter transcription, actives raise or lower the signal. Summed up:
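Endogenous transcription factor activity is captured through cis-promoter reporter constructs transiently introduced into human HepG2 liver cells. Induced reporter mRNA is measured after 24 h and fitted bidirectionally relative to DMSO.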

A short description of experiment [2]: ATG_TAL_CIS: Attagene CIS-FACTORIAL HepG2 Assay for human TAL Basal Promoter (AID 2282966; active means hit-call score of the fitted dose curve at least 0.9, where 1 is the maximum; inactive means score below 0.9;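 further: background control endpoint measuring basal TAL promoter reporter mRNA not a specific factor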). Conditions: HepG2 Attagene cis-factorial TAL promoter reporter; actives raise or lower the signal. The method, boiled down:
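Fluorescence of labelled reporter cDNA fragments, resolved by capillary electrophoresis, gave the readout. Human HepG2 liver cells carried transiently transfected cis-element reporter units and were treated for 24 hours; activity was fitted bidirectionally against DMSO.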

The nature of experiment [3]: ATG_TGFb_CIS: Attagene CIS-FACTORIAL HepG2 Assay for human Transforming Growth Factor (TGF) (AID 2282967; active means hit-call score of the fitted dose curve at least 0.9, where 1 is the maximum; inactive means score below 0.9). The note with it: HepG2 Attagene CIS TGFb reporter, mRNA transcription; actives raise or lower the signal. Summed up:
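Transcript-level reporter readout: HepG2 transfectants, 24 h exposure, RNA to cDNA, reporter-specific PCR, fluorescent primer extension, capillary sizing against ROX standards. Gain- or loss-of-signal relative to DMSO.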

Experiment [4] is described as follows: ATG_VDRE_CIS: Attagene CIS-FACTORIAL HepG2 Assay for human Vitamin D Receptor Element (VDRE) (AID 2282968; active means hit-call score of the fitted dose curve at least 0.9, where 1 is the maximum; inactive means score below 0.9). The note with it: HepG2 VDRE cis-reporter transcription, actives raise or lower the signal. The method, boiled down:
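Reporter mRNA induction, quantified by capillary electrophoresis of fluorescently labelled RT-PCR products, was read 24 h after dosing HepG2 cells carrying transiently transfected cis-regulated reporter units; gain or loss relative to DMSO.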

Experiment [5] deals with Estrogen receptor (Homo sapiens) (UniProt P03372). The experiment is described as follows: ATG_ERa_TRANS: Attagene TRANS-FACTORIAL HepG2 Assay for human Estrogen Receptor alpha (ERa) (AID 2282970). The note with it: HepG2 Attagene TRANS ERa GAL4 reporter, mRNA. The method, boiled down: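 Human liver HepG2, transient transfection of multiple GAL4-UAS reporter units; TRANS format (exogenous NR-Gal4 chimera). 24 h dosing. Readout: reporter mRNA, RT-PCR, 6-FAM primer extension, HpaI digest, capillary electrophoresis. Positive direction vs DMSO.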
Chain of Estrogen receptor (Homo sapiens) (P03372 whole entry, looked up, the tested form may be a part): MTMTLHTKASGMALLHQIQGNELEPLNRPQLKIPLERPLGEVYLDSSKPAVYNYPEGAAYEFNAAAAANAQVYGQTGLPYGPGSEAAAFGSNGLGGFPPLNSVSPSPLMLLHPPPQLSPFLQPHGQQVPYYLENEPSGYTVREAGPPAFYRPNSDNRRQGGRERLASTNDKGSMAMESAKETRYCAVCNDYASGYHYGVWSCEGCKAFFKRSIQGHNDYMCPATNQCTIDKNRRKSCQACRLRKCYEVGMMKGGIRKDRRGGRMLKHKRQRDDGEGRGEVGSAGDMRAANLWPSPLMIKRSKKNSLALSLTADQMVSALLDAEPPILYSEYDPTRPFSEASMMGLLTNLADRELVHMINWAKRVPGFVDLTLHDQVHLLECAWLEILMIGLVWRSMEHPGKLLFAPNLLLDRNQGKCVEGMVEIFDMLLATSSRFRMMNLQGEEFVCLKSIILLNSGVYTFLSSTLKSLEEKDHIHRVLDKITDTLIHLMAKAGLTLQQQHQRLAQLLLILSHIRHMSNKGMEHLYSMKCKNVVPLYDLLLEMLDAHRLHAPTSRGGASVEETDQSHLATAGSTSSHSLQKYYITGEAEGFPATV

The target of experiment [6] is X-box-binding protein 1 (Homo sapiens) (UniProt P17861). The experiment is described as follows: ATG_Xbp1_CIS: Attagene CIS-FACTORIAL HepG2 Assay for human X-box Binding Protein 1 (XBP1) (AID 2282972; active means hit-call score of the fitted dose curve at least 0.9, where 1 is the maximum; inactive means score below 0.9). Conditions: HepG2 XBP1 cis-element reporter, Attagene multiplex; actives raise or lower the signal. The method, boiled down: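 HepG2 cells transiently transfected with multiple cis-element reporter units report endogenous TF activity; 24 h exposure, then reporter mRNA measured by RT-PCR, 6-FAM labelling, HpaI digestion and capillary electrophoresis. Bidirectional fitting versus DMSO.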
Chain of X-box-binding protein 1 (Homo sapiens) (P17861 whole entry, looked up): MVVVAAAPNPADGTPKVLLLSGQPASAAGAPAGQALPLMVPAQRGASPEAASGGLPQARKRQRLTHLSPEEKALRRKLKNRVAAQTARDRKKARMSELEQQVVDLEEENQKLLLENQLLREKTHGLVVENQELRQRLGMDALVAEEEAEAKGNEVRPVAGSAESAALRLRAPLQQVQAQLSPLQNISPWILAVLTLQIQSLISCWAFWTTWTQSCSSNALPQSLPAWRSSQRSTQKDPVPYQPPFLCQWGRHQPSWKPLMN

The nature of experiment [7]: ATG_M_19_TRANS: Attagene TRANS-FACTORIAL HepG2 Assay for M19 Transcription Factor (Internal Marker) (AID 2282974). Conditions: HepG2 Attagene TRANS-FACTORIAL M19 internal marker reporter. The method, boiled down:
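Transfected HepG2 (GAL4-UAS MRTUs), 24 h compound, TriZol RNA, DNase-treated RT, reporter PCR, FAM label, HpaI digest, CE fluorescence; gain vs DMSO.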

Experiment [8] in a line: ATG_GAL4_TRANS: Attagene TRANS-FACTORIAL HepG2 Assay for GAL4 (Internal Marker) (AID 2282976). Conditions: HepG2 Attagene TRANS GAL4 internal marker reporter. Summed up: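 First, HepG2 cells were transfected with reporter units under GAL4-UAS control. Next, they were treated with chemical for 24 h. Finally, RNA was reverse-transcribed, PCR-amplified, FAM-labelled and resolved by capillary electrophoresis, with induction scored against DMSO.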

Experiment [9] addresses Estrogen-related receptor gamma (Homo sapiens) (UniProt P62508). The experiment is described as follows: ATG_ERRg_TRANS: Attagene TRANS-FACTORIAL HepG2 Assay for human Estrogen-Related Receptor gamma (ERRg) (AID 2282977).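 Further: hits increase reporter signal over DMSO so potencies reflect activators.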 Conditions: HepG2 Attagene TRANS reporter, ERRg transactivation. Summed up: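 Transfect HepG2 with multiple GAL4-UAS reporter transcription units; dose chemicals 24 h; isolate RNA, reverse-transcribe with oligo(dT), PCR-amplify, label with 6-FAM, digest with HpaI; size fragments by capillary electrophoresis. DMSO serves as negative control.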

A short description of experiment [10]: ATG_M_06_TRANS: Attagene TRANS-FACTORIAL HepG2 Assay for M06 Transcription Factor (Internal Marker) (AID 2282983).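 Further: reporter transcript level by RT-PCR then capillary electrophoresis fluorescence.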 The note with it: HepG2 Attagene TRANS M06 internal marker reporter. Summed up:
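Transfect HepG2 with MRTUs → dose compounds 24 h → isolate RNA, oligo(dT) RT → PCR with reporter primers → 6-FAM primer extension → HpaI digest → CE fragment analysis. Positive direction vs DMSO.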

The nature of experiment [11]: ATG_M_32_TRANS: Attagene TRANS-FACTORIAL HepG2 Assay for M32 Transcription Factor (Internal Marker) (AID 2282984).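 Further: transcript level of a background control reporter unit measured by RT-PCR and capillary electrophoresis.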 Conditions: HepG2 Attagene TRANS M32 internal marker reporter. The method, boiled down:
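Measures reporter mRNA induction in human HepG2 liver cells after 24 h chemical treatment. Transcripts from transiently transfected GAL4-UAS reporter units are amplified, fluorescently labelled and sized by capillary electrophoresis; gain of signal relative to DMSO.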

Experiment [12] addresses Nuclear receptor subfamily 4 group A member 2 (Homo sapiens) (UniProt P43354). The experiment in a line: ATG_NURR1_TRANS: Attagene TRANS-FACTORIAL HepG2 Assay for human Nuclear Receptor Related Protein 1 (NURR1) (AID 2282985). The note with it: HepG2 Attagene TRANS reporter, mRNA readout. The method, boiled down:
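Transient transfection of HepG2, human liver cells, with multiple GAL4-UAS reporter transcription units. Cells dosed 24 h, RNA isolated, reverse-transcribed, PCR-amplified, FAM-labelled, HpaI-digested, sized by capillary electrophoresis. DMSO served as negative control.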

The target in experiment [13] is Transcriptional activator Myb (Homo sapiens) (UniProt P10242). The experiment in a line: ATG_Myb_CIS: Attagene CIS-FACTORIAL HepG2 Assay for human Myeloblastosis (Myb) Proto-Oncogene Transcription Factor (AID 2282986; active means hit-call score of the fitted dose curve at least 0.9, where 1 is the maximum; inactive means score below 0.9). Conditions: HepG2 Attagene CIS-FACTORIAL Myb reporter transcription; actives raise or lower the signal. Summed up: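 After 24 h of compound dosing, total RNA from transfected HepG2 cells is reverse-transcribed and the reporter sequences amplified, labeled and separated by capillary electrophoresis. Values come from bidirectional fitting against DMSO.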
Chain of Transcriptional activator Myb (Homo sapiens) (P10242 whole entry, looked up): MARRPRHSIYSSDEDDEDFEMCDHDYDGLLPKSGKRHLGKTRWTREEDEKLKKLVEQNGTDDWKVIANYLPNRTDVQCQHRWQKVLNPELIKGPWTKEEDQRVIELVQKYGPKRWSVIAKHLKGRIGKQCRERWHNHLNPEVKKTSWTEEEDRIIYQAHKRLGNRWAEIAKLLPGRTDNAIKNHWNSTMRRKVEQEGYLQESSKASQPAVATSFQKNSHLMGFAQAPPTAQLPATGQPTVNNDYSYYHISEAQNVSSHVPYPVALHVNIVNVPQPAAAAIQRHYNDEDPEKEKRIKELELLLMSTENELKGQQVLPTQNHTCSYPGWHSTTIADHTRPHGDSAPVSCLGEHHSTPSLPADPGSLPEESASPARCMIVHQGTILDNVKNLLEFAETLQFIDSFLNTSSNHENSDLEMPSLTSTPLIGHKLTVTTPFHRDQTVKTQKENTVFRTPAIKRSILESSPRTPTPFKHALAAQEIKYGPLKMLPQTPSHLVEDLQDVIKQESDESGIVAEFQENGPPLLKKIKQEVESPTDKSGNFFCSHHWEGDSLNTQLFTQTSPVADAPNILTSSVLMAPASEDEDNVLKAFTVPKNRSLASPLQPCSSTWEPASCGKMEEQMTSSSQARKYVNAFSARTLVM

The target of experiment [14] is Glucocorticoid receptor (Homo sapiens) (UniProt P04150). The experiment is described as follows: ATG_GR_TRANS: Attagene TRANS-FACTORIAL HepG2 Assay for human Glucocorticoid Receptor (GR) (AID 2282978).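 Further: activators score as hits since higher reporter transcript over DMSO is fitted.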 Conditions: HepG2 Attagene TRANS GR reporter, mRNA transcription. Summed up:
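After 24 h incubation with test chemical, transfected HepG2 cells were lysed for RNA; reporter cDNA was amplified, FAM-labelled, HpaI-digested and sized on a capillary analyser. Signal gain relative to DMSO was scored.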

For experiment [15], the target named is Bile acid receptor (Homo sapiens) (UniProt Q96RI1). The experiment in a line: ATG_FXR_TRANS: Attagene TRANS-FACTORIAL HepG2 Assay for Farnesoid X Receptor (FXR) (AID 2282979).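 Further: hits raise reporter mRNA above DMSO so AC50 marks FXR activation.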 Conditions: HepG2 Attagene TRANS FXR-GAL4 reporter transcription. The method, boiled down:
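Transient transfection of HepG2 with multiplexed GAL4-UAS reporter units; exogenous FXR-GAL4 chimera. Dose 24 h → TriZol RNA → oligo(dT) RT → PCR, 6-FAM primer extension, HpaI cut → CE. Gain vs DMSO.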

The target of experiment [16] is Oxysterols receptor LXR-alpha (Homo sapiens) (UniProt Q13133). The experiment in a line: ATG_LXRa_TRANS: Attagene TRANS-FACTORIAL HepG2 Assay for human Liver X Receptor alpha (LXRa) (AID 2282980). The note with it: HepG2 Attagene TRANS reporter, LXRa transactivation. The method, boiled down: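 Transfect HepG2 with GAL4-UAS multiplex reporter constructs (TRANS format, chimeric receptor-GAL4); treat 24 h; extract RNA, reverse-transcribe, PCR-amplify, FAM-label, HpaI-digest; resolve fragments by capillary electrophoresis. Upward response vs DMSO.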
Chain of Oxysterols receptor LXR-alpha (Homo sapiens) (Q13133 whole entry, looked up, the tested form may be a part): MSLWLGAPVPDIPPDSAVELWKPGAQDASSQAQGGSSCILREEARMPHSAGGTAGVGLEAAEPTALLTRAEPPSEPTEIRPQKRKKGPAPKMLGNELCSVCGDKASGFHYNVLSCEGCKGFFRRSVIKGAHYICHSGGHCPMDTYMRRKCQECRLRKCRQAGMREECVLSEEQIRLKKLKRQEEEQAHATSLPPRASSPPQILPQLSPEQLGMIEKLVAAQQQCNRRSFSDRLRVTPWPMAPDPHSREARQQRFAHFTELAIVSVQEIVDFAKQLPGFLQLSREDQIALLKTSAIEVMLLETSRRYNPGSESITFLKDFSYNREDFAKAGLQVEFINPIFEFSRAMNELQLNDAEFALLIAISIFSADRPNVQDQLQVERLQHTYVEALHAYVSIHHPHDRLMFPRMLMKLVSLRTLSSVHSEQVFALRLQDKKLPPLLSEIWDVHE

In experiment [17] the target is Hepatocyte nuclear factor 4-alpha (Homo sapiens) (UniProt P41235). The experiment in a line: ATG_HNF4a_TRANS: Attagene TRANS-FACTORIAL HepG2 Assay for human Hepatocyte Nuclear Factor 4 alpha (HNF4a) (AID 2282982). Conditions: HepG2 HNF4a transactivation reporter, mRNA readout. Summed up: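 Readout is fluorescent reporter-transcript fragments resolved by capillary electrophoresis after RT-PCR from HepG2 cells dosed for 24 h. Cells carried transfected GAL4-UAS reporter constructs measuring exogenous NR-GAL4 chimera activity; DMSO served as baseline.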
Chain of Hepatocyte nuclear factor 4-alpha (Homo sapiens) (P41235 whole entry, looked up, the tested form may be a part): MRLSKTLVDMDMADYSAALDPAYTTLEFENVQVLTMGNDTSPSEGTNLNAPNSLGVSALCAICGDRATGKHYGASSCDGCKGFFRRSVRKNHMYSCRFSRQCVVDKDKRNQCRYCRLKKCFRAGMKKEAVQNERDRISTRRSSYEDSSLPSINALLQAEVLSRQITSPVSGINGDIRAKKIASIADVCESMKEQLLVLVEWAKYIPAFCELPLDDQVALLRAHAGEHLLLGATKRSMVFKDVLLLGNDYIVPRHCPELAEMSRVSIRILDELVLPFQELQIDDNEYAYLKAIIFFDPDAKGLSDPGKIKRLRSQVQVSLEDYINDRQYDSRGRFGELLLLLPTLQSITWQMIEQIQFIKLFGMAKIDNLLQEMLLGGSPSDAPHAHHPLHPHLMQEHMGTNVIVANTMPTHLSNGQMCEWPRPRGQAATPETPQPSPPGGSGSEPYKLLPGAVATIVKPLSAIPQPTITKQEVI

Experiment [18] has as its target Oxysterols receptor LXR-beta (Homo sapiens) (UniProt P55055). The experiment is described as follows: ATG_LXRb_TRANS: Attagene TRANS-FACTORIAL HepG2 Assay for human Liver X Receptor beta (LXRb) (AID 2282981). Conditions: HepG2 Attagene TRANS GAL4-LXRb reporter, mRNA. Summed up: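 Transient transfection HepG2 (multiplexed RTUs, GAL4-UAS); NR-Gal4 chimera; 24 h exposure; RNA → RT-PCR → 6-FAM primer extension → HpaI → CE; increase vs DMSO.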

Chain of Nuclear receptor subfamily 4 group A member 2 (Homo sapiens) (P43354 whole entry, looked up, the tested form may be a part): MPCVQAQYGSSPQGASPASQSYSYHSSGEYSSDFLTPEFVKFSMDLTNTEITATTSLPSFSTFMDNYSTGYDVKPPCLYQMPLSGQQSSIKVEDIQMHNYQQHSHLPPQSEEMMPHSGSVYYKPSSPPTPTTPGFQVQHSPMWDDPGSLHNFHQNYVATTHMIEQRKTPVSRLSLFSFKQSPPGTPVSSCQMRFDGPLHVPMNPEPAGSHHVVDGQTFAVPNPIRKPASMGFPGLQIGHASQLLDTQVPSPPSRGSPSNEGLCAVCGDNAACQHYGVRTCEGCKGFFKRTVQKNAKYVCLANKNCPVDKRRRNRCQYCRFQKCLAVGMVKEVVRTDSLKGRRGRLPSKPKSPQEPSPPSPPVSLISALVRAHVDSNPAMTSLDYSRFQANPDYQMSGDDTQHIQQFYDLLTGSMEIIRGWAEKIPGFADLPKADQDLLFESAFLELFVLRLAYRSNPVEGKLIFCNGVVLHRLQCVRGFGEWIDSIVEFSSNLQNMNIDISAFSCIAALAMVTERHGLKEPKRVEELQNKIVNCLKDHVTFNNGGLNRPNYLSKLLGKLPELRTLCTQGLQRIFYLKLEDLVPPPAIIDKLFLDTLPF
Chain of Glucocorticoid receptor (Homo sapiens) (P04150 whole entry, looked up): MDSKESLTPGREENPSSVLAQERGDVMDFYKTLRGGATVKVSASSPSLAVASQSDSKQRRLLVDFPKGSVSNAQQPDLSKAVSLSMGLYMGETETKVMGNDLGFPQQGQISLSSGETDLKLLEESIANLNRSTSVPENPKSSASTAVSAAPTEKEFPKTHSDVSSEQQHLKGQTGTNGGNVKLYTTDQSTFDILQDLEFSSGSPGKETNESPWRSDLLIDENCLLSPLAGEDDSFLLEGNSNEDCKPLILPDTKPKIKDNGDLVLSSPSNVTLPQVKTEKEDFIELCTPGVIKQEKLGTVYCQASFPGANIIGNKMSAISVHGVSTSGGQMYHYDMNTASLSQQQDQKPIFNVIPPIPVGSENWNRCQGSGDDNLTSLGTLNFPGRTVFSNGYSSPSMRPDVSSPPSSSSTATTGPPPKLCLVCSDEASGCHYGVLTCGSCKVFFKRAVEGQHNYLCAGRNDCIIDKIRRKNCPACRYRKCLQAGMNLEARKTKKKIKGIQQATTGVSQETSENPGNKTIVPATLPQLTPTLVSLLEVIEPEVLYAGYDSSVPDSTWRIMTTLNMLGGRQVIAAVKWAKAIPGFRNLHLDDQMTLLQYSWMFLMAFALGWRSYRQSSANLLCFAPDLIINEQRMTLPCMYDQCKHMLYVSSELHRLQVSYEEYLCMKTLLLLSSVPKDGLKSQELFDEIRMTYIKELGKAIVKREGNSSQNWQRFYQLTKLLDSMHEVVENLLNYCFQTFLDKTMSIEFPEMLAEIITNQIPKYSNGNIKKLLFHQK
Chain of Bile acid receptor (Homo sapiens) (Q96RI1 whole entry, looked up, the tested form may be a part): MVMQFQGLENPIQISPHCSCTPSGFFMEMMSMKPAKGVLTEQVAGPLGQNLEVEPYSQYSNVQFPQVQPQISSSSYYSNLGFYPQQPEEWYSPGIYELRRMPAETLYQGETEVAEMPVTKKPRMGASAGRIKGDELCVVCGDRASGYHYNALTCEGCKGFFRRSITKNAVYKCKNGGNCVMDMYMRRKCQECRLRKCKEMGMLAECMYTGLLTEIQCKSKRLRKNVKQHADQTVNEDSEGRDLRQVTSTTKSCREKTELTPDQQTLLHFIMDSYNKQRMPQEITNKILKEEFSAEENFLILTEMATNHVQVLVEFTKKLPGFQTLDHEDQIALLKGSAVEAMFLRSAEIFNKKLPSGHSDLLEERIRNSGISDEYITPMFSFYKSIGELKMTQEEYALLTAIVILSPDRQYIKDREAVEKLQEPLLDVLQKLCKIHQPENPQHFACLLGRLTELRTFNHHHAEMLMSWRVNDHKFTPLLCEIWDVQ
Chain of Oxysterols receptor LXR-beta (Homo sapiens) (P55055 whole entry, looked up, the tested form may be a part): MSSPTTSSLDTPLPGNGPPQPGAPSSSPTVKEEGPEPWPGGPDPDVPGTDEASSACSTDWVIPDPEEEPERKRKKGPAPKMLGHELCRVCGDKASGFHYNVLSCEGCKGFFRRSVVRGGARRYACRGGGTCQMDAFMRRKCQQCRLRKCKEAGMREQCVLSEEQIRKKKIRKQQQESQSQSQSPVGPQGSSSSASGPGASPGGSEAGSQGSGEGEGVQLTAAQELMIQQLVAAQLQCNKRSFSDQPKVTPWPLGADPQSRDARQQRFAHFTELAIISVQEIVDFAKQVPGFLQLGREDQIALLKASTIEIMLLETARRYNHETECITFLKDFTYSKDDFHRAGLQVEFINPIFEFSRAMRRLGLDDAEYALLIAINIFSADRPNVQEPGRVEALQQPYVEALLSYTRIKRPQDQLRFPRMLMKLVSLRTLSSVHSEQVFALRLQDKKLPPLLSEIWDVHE

Turning to `Cc1cccc(C)c1O`, the call in experiment [1], in experiment [2], in [3], in experiment [4], in experiment [6] and in experiment [7] was inactive. The call in [8], in [9], in experiment [10], in experiment [11], in experiment [12] and in experiment [13] was inactive. The AC50 (usually the concentration at which the activity in the assay is half-maximal) in experiment [5] is 31.9 µM (active).
In the case of `CN1CCN(Cc2cc(-c3ccc4[nH]c(=O)oc4c3)co2)[C@@H](c2ccc(F)cc2)C1`, the AC50 is 25.7 µM (active) in [1] and 27.4 µM (active) in [4]. Also, the call in experiment [2], in experiment [3], in experiment [5], in experiment [6], in experiment [7] and in experiment [14] was inactive. Moreover, the compound was classed as inactive in experiment [15], in [16], in [11], in [12] and in experiment [13].
Regarding `Cc1ccc(N(C)C)cc1`, the compound was classed as inactive in experiment [1], in experiment [2], in experiment [3], in [4], in experiment [5] and in experiment [6]. The compound was classed as inactive in experiment [14], in experiment [17], in experiment [10], in experiment [11] and in [13].
Take `CC(C)(C)c1cc(O)c(C(C)(C)C)cc1O`: the AC50 is 8.01 µM (active) in experiment [1], 32 µM (active) in [4] and 37.6 µM (active) in experiment [6]. The outcome in [2], in experiment [3], in [5], in [7], in experiment [8] and in [14] was inactive. The compound was called inactive in [16], in [18], in [11], in [12] and in experiment [13].
For the compound `COc1cc(-c2nc(NC(=O)c3cc4cc(C)cc(C)c4n3CC(=O)O)sc2CCC2CCCCC2)c(OC)cc1Cl`, the AC50 is 5.17 µM (active) in experiment [1]; 100 µM (active) in [2]; 26 µM (active) in experiment [3]; 7.46 µM (active) in experiment [4]; 21.7 µM (active) in experiment [6]; 24.2 µM (active) in experiment [13]. Further, the result in [5], in experiment [7], in experiment [14], in experiment [15], in experiment [16] and in experiment [18] was inactive. The outcome in [17], in [11] and in [12] was inactive.
